# A selection: hits, their analogues and other compounds. The true share with any hit is near 2.8%.
# DRD3 agonist: D3 dopamine receptor (human) agonism; P35462; D3R DiscoveRx beta-arrestin cells, luminescence, 90 min; max activation, %; 0.58% of 410,000 active; AID 652048; in the data active = max activation above about 30%; also: 0% is about no effect
#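 Agonist mode: compounds and dopamine controls were applied to plated cells for 90 min at 37 degrees C after an overnight attachment at 1500 cells/well. Luminescent read-out followed 30 - 60 minutes at room temperature with DiscoveRx detection reagent.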
# RGS4 inhibitor: inhibitors of human regulator of G protein signaling 4. P49798. Transcreener GDP fluorescence polarization, RGS4-accelerated GTP hydrolysis. Potency, µM (titrated, usually from 114 µM), for inactives: top-dose activity change, negative = inhibition, actives largely listed as inhibitors. 0.039% of 390,000 active. AID 504845; active = well fitted inhibition curve with a large enough effect; inconclusive = small, poorly fitted or top-dose-only effect; inactive = no such curve, though single readings can be large or run the other way; also: potency is read from the fitted curve at half-maximal effect; % is scaled to controls: 0 for no effect and ±100 for the full control effect; nearly all actives have a fitted effect of over 75% in size
# Target sequence (P49798 whole entry, looked up): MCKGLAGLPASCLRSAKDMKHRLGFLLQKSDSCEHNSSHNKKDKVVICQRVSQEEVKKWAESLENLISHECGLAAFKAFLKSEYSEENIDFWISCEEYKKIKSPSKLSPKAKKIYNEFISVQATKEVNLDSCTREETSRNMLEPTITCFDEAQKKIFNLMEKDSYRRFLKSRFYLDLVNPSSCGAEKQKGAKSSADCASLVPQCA
#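 MLSMR compounds (23 nl, pin-transferred) preincubated 10 min at room temperature with a 500nM (2x) first reagent, then RGS4 at 900nM (2x) plus Transcreener GDP mix added; fluorescence polarization (620/688 nm) read before and after 90 min at 30 °C.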
# pAkt inh: blocks phosphorylation of Akt. Neuro2A IGF-stimulated pAkt S473 HTRF, 20 min; stronger effect = lower value. activity change, % for hits at 50 µM. 0.32% of 360,000 active; in the data active = activity change below about -80%; inconclusive = mostly about -51% to -80%; also: % is scaled to controls: 0 for no effect and ±100 for the full control effect
#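 Neuro2A cells in DMEM with 0.5% FBS, overnight at 37 deg C, given compound at single 50 µM final, then IGF (6 nM final) for 20 min at 37 deg C. Lysed; phospho-Akt Ser473 by HTRF after 24 h, 665/615 ratio.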
# PI4K2A block: PI4K2A (human) kinase inhibition. AID 1346378. Q9BTU6. 0.13% of 420,000 active. activity change, negative = inhibition, % at 76.9 µM. purified PI4K2A, ADP-Glo luminescence, 1 h; stronger effect = lower value; in the data active = activity change below about -50%; inconclusive = mostly about -30% to -49%;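 also: -100% = wells without enzyme as full effect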
# Target sequence (Q9BTU6 whole entry, looked up): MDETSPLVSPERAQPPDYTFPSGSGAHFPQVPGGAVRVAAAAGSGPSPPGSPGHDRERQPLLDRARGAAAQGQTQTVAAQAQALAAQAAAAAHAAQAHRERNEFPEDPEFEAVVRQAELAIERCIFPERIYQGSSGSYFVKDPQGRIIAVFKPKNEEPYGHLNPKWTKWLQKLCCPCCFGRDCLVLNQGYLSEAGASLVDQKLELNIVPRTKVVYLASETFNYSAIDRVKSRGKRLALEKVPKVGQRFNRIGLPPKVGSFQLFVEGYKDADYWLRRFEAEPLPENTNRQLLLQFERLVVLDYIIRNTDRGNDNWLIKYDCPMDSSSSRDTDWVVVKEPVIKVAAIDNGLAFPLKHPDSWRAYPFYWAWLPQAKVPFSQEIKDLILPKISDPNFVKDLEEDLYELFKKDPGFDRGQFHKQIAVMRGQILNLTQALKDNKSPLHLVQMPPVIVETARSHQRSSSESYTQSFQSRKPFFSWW
#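 ADP-Glo luminescence measured ADP generated by PI4K2A enzyme (4 ug/mL before mixing) with 1.2 mM PI substrate (pre-mix) and 300 microM ATP (pre-mix). Tris pH7.5 buffer with MgCl2, Triton X-100; 1 h reaction at ambient temperature.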
# LDHA inh: inhibitors of human lactate dehydrogenase A | 0.15% of 480,000 active | activity change, % (values are at about 110 or 230 µM) | purified LDHA, NADH/diaphorase-resazurin fluorescence; stronger effect = lower value | AID 1347041 | P00338; in the data active = activity change below about -30%; inconclusive = mostly about -25% to -30%;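 also: plate controls were DMSO wells for no effect and wells without enzyme for full effect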
#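 Human LDH5 at 2 nM final in Tris HCl pH 7.4 with 0.06 mM NADH and 0.2 mM pyruvate, reacted 5 minutes at room temperature. Remaining NADH coupled via diaphorase/resazurin; resorufin fluorescence read at 0 and 20 minutes, normalized to enzyme-free and DMSO wells.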
# DRD3 antagonist: blocks the human D3 dopamine receptor; D3R cells, DiscoveRx beta-arrestin luminescence, antagonist mode; stronger effect = lower value; P35462; max response, negative = inhibition, %; 2.5% of 360,000 active; AID 652054; in the data active = max response below about -50%; inconclusive = no clear call, values can overlap the other calls; also: % is scaled to controls: 0 for no effect and ±100 for the full control effect
#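 Cells plated overnight at 1500 cells/well, then exposed to library compounds with dopamine controls for 90 minutes at 37 degrees C. DiscoveRx reagent added for 30–60 minutes at room temperature; luminescence read, quantitative HTS format.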
# Starred values were filed as active, the others as inactive; i = inactive; ? = inconclusive; nt = no result shown; ! = not active in a repeat; [ ] = another dose, or the depositor's remark.
SMILES,DRD3 agonist,RGS4 inhibitor,pAkt inh,PI4K2A block,LDHA inh,DRD3 antagonist
CN1CCN(c2oc(-c3ccccc3)nc2S(=O)(=O)c2ccc(F)cc2)CC1,nt,nt,nt,nt,1,nt
Cc1ccc(S(=O)(=O)N2CCOCC2)cc1NC(=O)CNCc1ccc(Cl)cc1Cl,0,-16%,i,3,-4,7
Cc1ccc2nc(N3CCN(c4ccc(F)cc4)CC3)c3nnnn3c2c1,30,1%,nt,-6,5,nt
O=C(O)COc1ccc(S(=O)(=O)Nc2ccc(Cl)c(Cl)c2)cc1,nt,nt,nt,nt,5,nt
CC1=NS(=O)(=O)NC(C)=C1CCC(=O)Nc1ccc(C(C)C)cc1,nt,nt,nt,nt,0,nt
O=C(CNC(=O)Cc1ccccc1)NCC(=O)OCC(=O)c1cccc2ccccc12,1,0%,i,4,-41*!,-13
Cc1cccc(C)c1NC(=O)C1CCCCC1,nt,nt,nt,nt,-1,nt
O=C1c2ccccc2S(=O)(=O)c2cc(N3CCC(C(=O)N4CCCCC4)CC3)ccc21,38*,-17%,i,-3,-2,49
Cc1ccc(C)c(NC(=S)NCC(c2ccccc2)N(C)C)c1 (configuration not stated),-39,1%,i,3,-7,-60*
Cc1cc(C(=O)CCl)c(C)n1CCc1ccc(Cl)cc1,-17,-28%,i,26,-3,-69*
Nc1nc(CN2CCN(c3ccccc3F)CC2)nc(N2CCCc3ccccc32)n1,32*,-13%,i,-4,0,-24
CC1CCOC2(O1)C(=O)N(CN1CCN(c3cccc(Cl)c3)CC1)c1ccccc12 (configuration not stated),-15,6%,i,0,3,-57*
CC12C(=O)N(c3nccs3)C(=O)C1(C)C1CCC2O1 (configuration not stated),-6,5%,i,-5,-6,-12
Cc1ccc(S(=O)(=O)N/N=C2/CC(c3ccccc3)Oc3ccccc32)cc1[N+](=O)[O-] (configuration not stated),-4,-13%,i,-8,-2,-83*
c1ccc(N2CCN(Cc3ccc4c(c3)OCO4)CC2)nc1,47*,3%,i,9,-6,?
O=C1CCC(C(=O)Nc2ccc(Cl)c(Cl)c2)N1 (configuration not stated),nt,nt,nt,nt,3,nt
O=C(NN1C(=O)NC2(CCCCC2)C1=O)c1nn(-c2ccccc2)c(=O)c2ccccc12,nt,nt,nt,nt,12,nt
COC(=O)C(C(=O)OC)C(c1ccc(Br)cc1)C(C)C(=O)c1ccc(C)cc1C (configuration not stated),nt,nt,nt,nt,1,nt
CCN1CCN(CCCNC(=O)Cn2nc(C)n3nc(-c4ccccc4)cc3c2=O)CC1,-1,15%[11.4 µM],i,-1,-4,-5
CCn1cc(CCC(=O)NC(C)c2ccccc2)c2ccccc21 (configuration not stated),0,-10%,i,3,-1,-55*
CCc1ccc(C2CC(=O)NC3=C2C(=O)CCC3)cc1 (configuration not stated),nt,nt,nt,nt,5,nt
Cc1ccc(Cc2c(-c3ccc(F)cc3)nc3cc(C)ccn23)cc1,-12,nt,i,-16,6,-68*
CN(C)c1ccc(/C=C(/C#N)C(=O)NCc2ccccc2)o1,-17,-26%,i,0,-3,-88*
O=C(CNC(=O)c1nc[nH]c1C(=O)N1CCc2ccccc2C1)OCc1ccccc1,40*,?,i,-3,3,54
O=C(Nc1ccc(O)cc1)c1cc(=O)[nH]c2ccccc12,nt,nt,nt,nt,18,nt
SMILES,DRD3 agonist,RGS4 inhibitor,pAkt inh,PI4K2A block,LDHA inh,DRD3 antagonist
COC(=O)c1[nH]c2ccc(C)cc2c1NS(=O)(=O)c1ccc(F)cc1,0,-19%,-119%*,-7,-1,-13
CN(C(=O)OCc1ccccc1)C(CC(N)=O)C(=O)O (configuration not stated),-12,8%,i,-3,-21,-99*
O=C(Cn1c(=O)c2c(ncn2C2CCCC2)n(Cc2ccccc2)c1=O)Nc1ccccc1,nt,nt,nt,nt,-18,nt
Cc1ccccc1-n1c(CSC(=N)N)nc2ccccc2c1=O,-4,-11%,i,5,-11,-72*
CCn1cc(C(=O)NCC2CCCO2)c(=O)c2cc(S(=O)(=O)N(C)C3CCCCC3)ccc21 (configuration not stated),-1,-8%,i,-1,7,-52*
CCNC(=O)NC(=O)C(C)Sc1nc2ccccc2c(=O)n1-c1cccnc1 (configuration not stated),-3,-11%,i,2,-3,2
CC(=O)c1cc2c(ccc3ccccc32)o1,nt,nt,nt,nt,32,nt
O=C(COc1cc2oc(=O)c3c(c2cc1Cl)CCCC3)N1C[C@H]2C[C@@H](C1)c1cccc(=O)n1C2,-18,15%,i,0,1,-58*
O=S(=O)(O)c1cc(O)c2c(O)c(N=Nc3cc(Cl)ccc3O)c(S(=O)(=O)O)cc2c1,-23,-60%[56.9 µM],i,-53*,31,-61*
COc1cc(/C=C(\C#N)C(=O)NCC2CCCO2)ccc1OC(=O)c1ccco1 (configuration not stated),-10,-50%,i,27,-2,-53*
Cc1ccc(C(=O)C(O)NC(=O)c2ccccc2)cc1 (configuration not stated),nt,nt,nt,nt,1,nt
Cc1cccc(-n2nnnc2SCCCn2c(=O)c3c(ncn3C)n(C)c2=O)c1,nt,nt,nt,nt,-13,nt
Cc1oc(-c2ccc(C(=O)NCc3ccccc3F)cc2)nc1COc1ccccc1,34*,1%,nt,0,-14,nt
Cc1ccccc1S(=O)(=O)Cc1ccc(C(=O)N2CCN(c3cccc(Cl)c3)CC2)o1,0,1%,nt,-2,-4,nt
CCN1CCCC1CNC(=O)C(=O)Nc1ccc(OC)cc1 (configuration not stated),3,1%,i,-4,0,-6
Cc1cc(C)c(CN2CCN(C(=O)CC[C@H]3O[C@@H](n4ccc(=O)[nH]c4=O)[C@H](O)[C@@H]3O)CC2)c(C)c1,-13,nt,i,-7,-3,-69*
Cn1c(CSc2nc3ccccc3s2)n[nH]c1=S,1,-30%[56.9 µM],i,3,-5,-65*
O=c1cc(-c2ccccc2Cl)oc2c(NS(=O)(=O)c3cc(Cl)cc(Cl)c3O)ccc(O)c12,36*,?,i,-1,-19,26
Cc1ccccc1NC(=O)C1=Cc2sc3c(c2CS1)CCCC3,nt,nt,nt,nt,5,nt
COc1nccnc1NS(=O)(=O)c1ccc(N=Cc2c(C)[nH]n(-c3ccc(C)c(C)c3)c2=O)cc1,1,-3%,i,-20,0,-60*
CCN(CC)S(=O)(=O)c1ccc(OC)c(NC(=O)c2ccc([N+](=O)[O-])cc2)c1,-6,?,i,7,-6,-17
O=C(CCN1C(=O)c2ccccc2S1(=O)=O)N1CCN(c2ccc(F)cc2)CC1,0,4%,i,2,-2,0
O=c1c2cc(F)ccc2sn1-c1ccccc1Cl,-9,nt,i,-5,-43*,-18
Cc1ccccc1NC(=S)C1=C(O)c2sccc2N(C)S1(=O)=O,4,-35%,i,-7,1,-88*
